The target in experiment [1] is Retinoic acid receptor RXR-alpha (Homo sapiens) (UniProt P19793). In words: OT_NURR1_NURR1RXRa_0480: Odyssey Thera (OT) 8-hour HEK293T Protein Complementation Assay for Nurr1/retinoid X receptor (RXR) (AID 2283385). The procedure, abridged:
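8 h compound exposure, HEK293T; Nurr1/RXRα fragment complementation; fluorescence intensity; positive fitting direction vs DMSO baseline.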

Experiment [2] has the same target. In words: OT_NURR1_NURR1RXRa_1440: Odyssey Thera (OT) 24-hour HEK293T Protein Complementation Assay for Nurr1/retinoid X receptor (RXR) (AID 2283386). In a few lines:
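Interaction of Nurr1 with RXRα brings fused reporter fragments together in human HEK293T cells, restoring a functional reporter. Fluorescence intensity is measured 24 h after chemical treatment, and values are analysed in the positive direction against DMSO.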

Experiment [3] concerns the target Peroxisome proliferator-activated receptor gamma (Homo sapiens) (UniProt P37231). The experiment is described as follows: OT_PPARg_PPARgSRC1_0480: Odyssey Thera (OT) 8-hour Protein-Complementation Assay for Peroxisome Proliferator-activated Receptor Gamma / SRC-1 Co-activator (AID 2283387).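 Further: nuclear to cytoplasmic split Venus YFP fluorescence ratio reporting PPARg SRC-1 interaction.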 The procedure, abridged:
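Protein-fragment complementation of split Venus YFP reports PPARg/SRC-1 interaction in HEK293T (transfected 48 h before treatment), exposed 8 h. Readout: N/C fluorescence ratio at 488 nm from imaging, Draq5 for segmentation, positive fit relative to DMSO.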

For experiment [4] the target is unchanged. The experiment is described as follows: OT_PPARg_PPARgSRC1_1440: Odyssey Thera (OT) 24-hour Protein-Complementation Assay for Peroxisome Proliferator-activated Receptor Gamma/ SRC-1 Co-activator (AID 2283388).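 Further: nuclear to cytoplasmic ratio of reconstituted Venus YFP fluorescence in fixed imaged cells.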 In a few lines:
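Readout is the 488 nm N/C fluorescence ratio from fixed, Draq5-stained HEK293T cells after 24 h compound exposure. Cells carried transiently transfected PPARg and SRC-1 fused to Venus fragments, transfected 48 h before treatment.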

Experiment [5] concerns the target Bile acid receptor (Homo sapiens) (UniProt Q96RI1). In words: OT_FXR_FXRSRC1_0480: Odyssey Thera (OT) 8-hour HEK293T Protein-Complementation Assay for Farnesoid X receptor/SRC-1 Co-activator (AID 2283383). In a few lines:
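Human kidney HEK293T cells carried FXR/SRC-1 fragment-complementation constructs. Compounds were added and incubated 8 h. Reporter reassembly upon receptor–co-activator interaction was then quantified by fluorescence, with curves fitted in the positive direction relative to DMSO.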

The target is the same in experiment [6]. In words: OT_FXR_FXRSRC1_1440: Odyssey Thera (OT) 24-hour HEK293T Protein-Complementation Assay for Farnesoid X receptor/SRC-1 Co-activator (AID 2283384). In a few lines:
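Compounds are applied to human kidney HEK293T cells expressing bait and prey fused to reporter protein fragments; after 24 h, reconstituted reporter fluorescence is measured. Activity is fitted as signal gain over DMSO.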

In experiment [7] the target is Estrogen receptor (Homo sapiens) (UniProt P03372). In words: OT_ERa_GFPERaERE_0120: Odyssey Thera (OT) 2-hour HeLa Transcription Induction Assay for Estrogen Receptor (AID 2283382). In a few lines:
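HeLa, 384-well, 2 h chemical exposure; GFP reporter induction (ERE), fluorescence microscopy; high content image analysis; positive fitting direction vs DMSO.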

A short description of experiment [8]: CEETOX_H295R_11DCORT: CeeTox H295R High-throughput Steroidogenesis Assay for 11-Deoxycortisol (11DCORT) (AID 2283432; active means hit-call score of the fitted dose curve at least 0.9, where 1 is the maximum; inactive means score below 0.9;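 on AC50: 11-deoxycortisol secreted into the medium measured by LC-MS/MS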). As to conditions: actives raise or lower the signal. The procedure, abridged:
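Human adrenal H295R cells were prestimulated with 10 uM forskolin for 48 h, then exposed to test chemical (0.1% DMSO final) for 48 h. Medium 11-deoxycortisol was quantified by MTBE extraction and HPLC-MS/MS; bidirectional fitting relative to DMSO.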

Experiment [9] in a line: CEETOX_H295R_OHPREG: CeeTox H295R High-throughput Steroidogenesis Assay for OH-Pregnenolone (OHPREG) (AID 2283434; active means hit-call score of the fitted dose curve at least 0.9, where 1 is the maximum; inactive means score below 0.9). As to conditions: actives raise or lower the signal. In a few lines: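 Human adrenal H295R cells were prestimulated 48 h with 10 uM forskolin, then exposed 48 h to chemical in 0.1% DMSO. Medium 17alpha-hydroxypregnenolone was quantified by HPLC-MS/MS after MTBE extraction; bidirectional fitting versus DMSO baseline.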

Experiment [10] in a line: CEETOX_H295R_OHPROG: CeeTox H295R High-throughput Steroidogenesis Assay for OH-Progesterone (OHPROG) (AID 2283435; active means hit-call score of the fitted dose curve at least 0.9, where 1 is the maximum; inactive means score below 0.9;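 on AC50: 17alpha-hydroxyprogesterone secreted into medium measured by HPLC-MS/MS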). The settings on record: actives raise or lower the signal. The procedure, abridged: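 H295R, 10 uM forskolin prestim 48 h; cmpd in 0.1% DMSO 48 h; medium MTBE-extracted, HPLC-MS/MS for OH-progesterone; 7-pt std curve; bidirectional fit vs DMSO; MTT viability, chemicals diluted until viability >/=70%.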

The nature of experiment [11]: CEETOX_H295R_CORTISOL: CeeTox H295R High-throughput Steroidogenesis Assay for Cortisol (AID 2283438; active means hit-call score of the fitted dose curve at least 0.9, where 1 is the maximum; inactive means score below 0.9;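 further: cortisol secreted into medium quantified by LC-MS/MS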). The settings on record: actives raise or lower the signal. In a few lines:
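Forskolin 10 uM 48 h prestim → test cmpd in DMSO (0.1% final) 48 h → medium MTBE-extracted → LC-MS/MS cortisol vs 7-pt std curve. Gain/loss of signal fitted vs DMSO. MTT viability in same wells.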

Records with an inconclusive call do not appear. Where a structure was tested more than once in an assay, its records may differ in their call. The source made the active and inactive calls. How the source made its calls, unless noted: active means hit-call score of the fitted dose curve at least 0.9, where 1 is the maximum; inconclusive means response in the unintended direction; inactive means score below 0.9.

Sequence of Bile acid receptor (Homo sapiens) (Q96RI1 whole entry, looked up, the tested form may be a part): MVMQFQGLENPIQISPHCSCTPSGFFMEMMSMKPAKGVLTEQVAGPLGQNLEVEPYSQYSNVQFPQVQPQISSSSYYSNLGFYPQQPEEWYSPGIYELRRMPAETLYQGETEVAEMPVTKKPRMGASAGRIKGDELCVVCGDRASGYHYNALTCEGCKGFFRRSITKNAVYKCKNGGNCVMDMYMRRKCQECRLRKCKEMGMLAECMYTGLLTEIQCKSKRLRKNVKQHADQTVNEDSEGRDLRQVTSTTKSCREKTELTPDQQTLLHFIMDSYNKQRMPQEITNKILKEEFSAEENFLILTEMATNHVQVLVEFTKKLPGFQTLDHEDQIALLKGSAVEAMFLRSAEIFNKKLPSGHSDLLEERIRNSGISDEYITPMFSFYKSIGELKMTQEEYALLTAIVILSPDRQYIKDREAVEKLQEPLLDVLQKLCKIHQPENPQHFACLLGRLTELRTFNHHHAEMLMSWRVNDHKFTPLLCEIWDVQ
Sequence of Retinoic acid receptor RXR-alpha (Homo sapiens) (P19793 whole entry, looked up, the tested form may be a part): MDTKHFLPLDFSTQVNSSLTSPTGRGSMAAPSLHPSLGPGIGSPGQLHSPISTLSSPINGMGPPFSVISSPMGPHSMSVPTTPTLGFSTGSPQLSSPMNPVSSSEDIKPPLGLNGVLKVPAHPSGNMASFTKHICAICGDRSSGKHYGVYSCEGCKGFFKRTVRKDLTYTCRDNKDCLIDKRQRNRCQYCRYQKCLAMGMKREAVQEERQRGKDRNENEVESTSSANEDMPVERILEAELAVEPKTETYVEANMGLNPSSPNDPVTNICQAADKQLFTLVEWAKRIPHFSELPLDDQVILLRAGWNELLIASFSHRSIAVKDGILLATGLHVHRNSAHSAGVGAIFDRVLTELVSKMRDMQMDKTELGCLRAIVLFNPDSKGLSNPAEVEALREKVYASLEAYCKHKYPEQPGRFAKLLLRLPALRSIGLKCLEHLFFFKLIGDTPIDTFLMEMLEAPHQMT
Sequence of Peroxisome proliferator-activated receptor gamma (Homo sapiens) (P37231 whole entry, looked up, the tested form may be a part): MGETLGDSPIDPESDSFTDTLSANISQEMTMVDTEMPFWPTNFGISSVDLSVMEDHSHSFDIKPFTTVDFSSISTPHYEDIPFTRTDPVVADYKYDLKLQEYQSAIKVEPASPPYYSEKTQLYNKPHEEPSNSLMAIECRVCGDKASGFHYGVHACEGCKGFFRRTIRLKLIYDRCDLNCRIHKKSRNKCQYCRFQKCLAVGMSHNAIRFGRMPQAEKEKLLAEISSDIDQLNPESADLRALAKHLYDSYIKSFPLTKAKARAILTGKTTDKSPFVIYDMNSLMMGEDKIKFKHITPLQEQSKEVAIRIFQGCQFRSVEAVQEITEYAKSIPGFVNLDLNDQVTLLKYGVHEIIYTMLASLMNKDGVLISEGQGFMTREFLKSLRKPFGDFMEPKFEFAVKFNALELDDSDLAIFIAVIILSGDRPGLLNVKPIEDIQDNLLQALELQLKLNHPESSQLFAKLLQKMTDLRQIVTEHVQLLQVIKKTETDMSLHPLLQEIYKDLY
Sequence of Estrogen receptor (Homo sapiens) (P03372 whole entry, looked up): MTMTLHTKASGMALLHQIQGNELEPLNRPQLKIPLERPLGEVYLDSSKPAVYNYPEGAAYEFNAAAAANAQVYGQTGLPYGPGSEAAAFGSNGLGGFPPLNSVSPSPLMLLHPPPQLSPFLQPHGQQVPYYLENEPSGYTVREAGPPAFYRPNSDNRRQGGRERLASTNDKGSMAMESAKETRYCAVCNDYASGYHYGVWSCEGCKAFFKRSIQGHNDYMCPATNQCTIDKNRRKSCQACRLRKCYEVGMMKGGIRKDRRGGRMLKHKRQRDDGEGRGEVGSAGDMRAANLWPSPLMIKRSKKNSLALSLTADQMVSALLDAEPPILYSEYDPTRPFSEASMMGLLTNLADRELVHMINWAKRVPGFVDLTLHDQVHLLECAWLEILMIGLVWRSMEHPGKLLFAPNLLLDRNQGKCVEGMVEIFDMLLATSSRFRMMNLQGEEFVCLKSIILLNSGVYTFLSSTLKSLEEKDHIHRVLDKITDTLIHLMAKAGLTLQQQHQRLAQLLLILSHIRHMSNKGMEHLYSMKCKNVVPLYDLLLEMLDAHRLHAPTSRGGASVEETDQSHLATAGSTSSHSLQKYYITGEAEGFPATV

Regarding `C[C@](N)(Cc1ccc(O)c(O)c1)C(=O)O`, the result in [1], in [2], in [3] and in [4] was inactive.
Take `O=C1CCCCCN1`: the compound was classed as inactive in [5], in [6], in [3] and in experiment [4].
As for `CCOCCOCCOCCO`, the compound was classed as inactive in experiment [6], in experiment [2], in [3] and in experiment [4].
Usually AC50 stands for the concentration giving half of the maximal activity seen. With `Nc1cccc(N)c1`, the compound was called inactive in experiment [5], in experiment [1], in experiment [2], in experiment [3] and in experiment [4]. The AC50 in experiment [6] was 78.8 µM (active).
`COc1ccc(-n2nc(C(F)F)cc2-c2ccc(S(C)=O)cc2)cc1` (stereo unspecified): the compound was called inactive in experiment [7], in [2], in experiment [3], in [4], in experiment [8] and in experiment [9]. The compound was classed as inactive in experiment [10] and in [11].
As for `CN(C)c1ccc(Cc2ccc(N(C)C)cc2)cc1`, the AC50 in experiment [5] was 28 µM (active); in [1], 35.1 µM (active). Besides, the compound was called inactive in experiment [6], in experiment [1], in [2], in experiment [3], in experiment [4] and in experiment [8]. Moreover, the outcome in [9], in [10] and in [11] was inactive.
On to `CC(=O)OC[C@H]1O[C@@](COC(C)=O)(O[C@H]2O[C@H](COC(C)=O)[C@@H](OC(C)=O)[C@H](OC(C)=O)[C@H]2OC(C)=O)[C@@H](OC(C)=O)[C@@H]1OC(C)=O`, for which the compound was called inactive in [1] and in experiment [2].
`CCCCCCCCO`: the outcome in experiment [7], in [2], in experiment [3], in [4], in [8] and in experiment [10] was inactive. Further, in experiment [11], the result was inactive.
As for `Cn1c(=O)c2c(ncn2C)n(C)c1=O`, the result in experiment [1], in experiment [2], in experiment [3] and in [4] was inactive.
Consider `CCOCCO`, for which the compound was called inactive in experiment [1], in [2], in experiment [3] and in [4].
For the compound `CC(=O)c1ccc2c(c1)[C@H](NC(=O)c1ccc(F)cc1)[C@@H](O)C(C)(C)O2`, the compound was called inactive in [3] and in experiment [4].
In the case of `CCN(C(=O)c1cc(C)cc(OC[C@H](C)Nc2ccncc2)c1)C(C)C`, the compound was called inactive in [3] and in experiment [4].
For the compound `O=C(O)CCN(C1(C(=O)NO)CCCC1)S(=O)(=O)c1ccc(Oc2ccc(F)cc2)cc1`, the compound was called inactive in experiment [1], in experiment [2], in experiment [3] and in experiment [4].
With `CCCCCCCCCCCCc1ccccc1`, the result in experiment [3] and in experiment [4] was inactive.
`C=CC(=C)CCC=C(C)C`: the result in [7], in experiment [1], in experiment [2], in experiment [3] and in [4] was inactive.
With `Cc1ccc(S(=O)(=O)O)cc1C`, the compound was called inactive in experiment [7], in experiment [2], in [3] and in experiment [4].
As for `O=C1OC(=O)C2C3C=CC(C3)C12` (stereo unspecified), the result in [2], in experiment [3] and in experiment [4] was inactive.
Regarding `O=C(O)c1cc(N=Nc2ccc(S(=O)(=O)Nc3ccccn3)cc2)ccc1O`, the compound was called inactive in experiment [1], in [2], in experiment [3] and in experiment [4].
On to `C1=CCCC=CCCC=CCC1`, for which the compound was classed as inactive in [5], in [6], in experiment [1], in [2], in experiment [3] and in experiment [4].
For `COc1ccc(/C=C/S(=O)(=O)NC(=O)c2ccc(C)cc2Cl)cc1`, the compound was called inactive in experiment [5], in [3], in [8], in experiment [9] and in [11]. Moreover, the half-maximal activity concentration (AC50) in [6] was 7.84 µM (active); in experiment [1], 24 µM (active); in [2], 29 µM (active); in [4] it was 60.6 µM (active); in [10], 17.7 µM (active).
As for `O=C(NS(=O)(=O)/C=C/c1ccccc1)c1ccc(F)cc1Cl`, the compound was classed as inactive in experiment [7] and in experiment [3]. Moreover, the half-maximal activity concentration (AC50) in experiment [1] is 27.4 µM (active); in experiment [2], 15.2 µM (active); in experiment [4], 50 µM (active).
In the case of `CC[C@H](C)C(=O)O[C@H]1C[C@@H](C)C=C2C=C[C@H](C)[C@H](CC[C@@H]3C[C@@H](O)CC(=O)O3)[C@H]21`, the outcome in experiment [7], in experiment [2], in experiment [3], in experiment [4] and in experiment [11] was inactive. Further, the AC50 in [5] was 32 µM (active); in [6], 34.8 µM (active); in experiment [8], 2.84 µM (active); in experiment [9] it was 0.026 µM (active); in experiment [10], 2.96 µM (active).
As to `CC[C@H]1OC(=O)[C@H](C)[C@@H](O[C@H]2C[C@@](C)(OC)[C@@H](O)[C@H](C)O2)[C@H](C)[C@@H](O[C@@H]2O[C@H](C)C[C@H](N(C)C)[C@H]2O)[C@](C)(O)C[C@@H](C)C(=O)[C@H](C)[C@@H](O)[C@]1(C)O`, the compound was called inactive in experiment [1], in experiment [2], in experiment [3] and in [4].
As for `CC(C)c1cccc(C(C)C)c1N1C(=O)c2ccc(O)cc2C1=O`, the AC50 was 20.7 µM (active) in experiment [5]; 2.63 µM (active) in experiment [6]; 32.5 µM (active) in experiment [9]; 31.7 µM (active) in experiment [10]; 27.1 µM (active) in experiment [11]. For the same compound, the outcome in [2], in [3] and in experiment [4] was inactive.
For the compound `CCOC(=O)CC(CC(=O)OCC)(OC(C)=O)C(=O)OCC`, the outcome in [5], in experiment [6], in experiment [2], in experiment [3] and in experiment [4] was inactive.
With `Cc1c(-c2cccnc2)c2ccccc2n1CCCCC(=O)O`, the compound was classed as inactive in [5], in experiment [6], in experiment [3], in experiment [4], in [9] and in experiment [10].
In the case of `On1ccccc1=S`, the result in experiment [1], in [2], in experiment [3] and in experiment [4] was inactive.
Regarding `CC1=CC(=O)CC(C)(C)C1`, the result in [1], in experiment [2], in experiment [3], in [4], in experiment [8] and in experiment [9] was inactive. For the same compound, the call in [10] and in [11] was inactive.

(Values after PubChem BioAssay (EPA / NIEHS).)
